Results reported in PubChem BioAssay AID2284128 (EPA ToxCast).
Activity calls are given as the source filed them. How the source made its calls: active means hit-call score of the fitted dose curve at least 0.9, where 1 is the maximum; inactive means score below 0.9.

Target: human Phosphatase (PTEN), PTEN (gene 5728) (UniProt P60484)
Assay: ERF_TW_ENZ_hPTEN: Eurofins (ERF) Enzymatic LeadHunter Assay for human Phosphatase (PTEN)
Procedure: ERF_TW_ENZ_hPTEN is a biochemical, single-readout assay that uses extracted gene-proteins in a cell-free assay. Measurements were taken 1 hour after chemical dosing in a 96-well plate. See PTEN Human Phosphatase Enzymatic Assay, Panlabs.ERF_TW_ENZ_hPTEN is an assay component calculated from the ERF_TW_ENZ_hPTEN assay. It is designed to measure enzyme activity using a type of enzyme reporter as detected by fluorescence intensity with spectrophotometry technology.Data from the assay component ERF_TW_ENZ_hPTEN was analyzed at the assay endpoint, ERF_TW_ENZ_hPTEN, in the positive analysis fitting direction relative to DMSO as the negative control and baseline of activity. Using a type of enzyme reporter, loss-of-signal activity can be used to understand changes in enzymatic activity as they relate to gene PTEN. To generalize the intended target to other relatable targets, this assay endpoint is annotated to the phosphatase intended target family, where the subfamily is dual-specific phosphatase.
Human recombinant phosphatase PTEN expressed in E. coli is used. Test compound and/or vehicle is preincubated with 2 ug/ml enzymedouble dagger for 15 minutes at 37C in modified Tris-HCl buffer pH 8.5. The reaction is initiated by addition of 100 uM DiFMUP for 60 minutes. Determination of the amount of DiFMU formed is read spectrofluorimetrically at 358 nm/450 nm. […]

Sequence of human Phosphatase (PTEN), PTEN (gene 5728) (P60484 whole entry, looked up): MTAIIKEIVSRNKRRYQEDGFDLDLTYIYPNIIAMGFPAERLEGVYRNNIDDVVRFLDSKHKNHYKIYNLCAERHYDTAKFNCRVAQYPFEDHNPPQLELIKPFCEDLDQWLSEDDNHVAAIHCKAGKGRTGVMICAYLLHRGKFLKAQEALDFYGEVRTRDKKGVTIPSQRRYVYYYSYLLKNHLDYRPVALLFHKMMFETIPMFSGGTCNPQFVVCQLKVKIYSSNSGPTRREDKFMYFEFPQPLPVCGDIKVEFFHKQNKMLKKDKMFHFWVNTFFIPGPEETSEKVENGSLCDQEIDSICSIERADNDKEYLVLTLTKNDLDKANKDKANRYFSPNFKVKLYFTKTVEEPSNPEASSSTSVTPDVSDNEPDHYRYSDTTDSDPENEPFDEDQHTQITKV

For O=C(/C=C/c1ccc(O)cc1)CC(=O)/C=C/c1ccc(O)cc1, which AC50 is on record?
Its AC50 is 5 µM (active).
